Experiment [1] can be described thus: Viability qHTS for spleen associated tyrosine kinase inhibitor (SYKi) naive MV4-11 cells (AID 1963823). Note: nearly all actives have a fitted effect of over 40% in size. To be noted: MV4-11 AML viability, CellTiter-Glo luminescence, 72 h; series mostly up to 45 µM. An outline of the steps: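 In this viability screen, compounds acted on SYK inhibitor naive MV4-11 cells for three days (72 hr, 37 C). Remaining viable cells were measured by CellTiter-Glo luminescence following a 10 min room-temperature development.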
A general note: In qHTS, concentration-response curves come from the screen itself.

The nature of experiment [2]: Viability qHTS for spleen associated tyrosine kinase inhibitor (SYKi) drug resistant MV4-11 cells (AID 1963824). Note: nearly all actives have a fitted effect of over 35% in size. To be noted: SYKi-resistant MV4-11 viability, CellTiter-Glo, 72 h; series mostly up to 45 µM. An outline of the steps:
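SYK inhibitor-resistant MV4-11 AML cells, 500 per well, added to predispensed compounds and incubated 72 hr at 37 C, 5% CO2. Viability measured by CellTiter-Glo luminescence after 10 min at room temperature.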

SMILES strings stand for the structures. Values joined by “and” are separate entries in the source; they are usually repeats but may differ in a detail not shown here. Identical values can stand only once. Inconclusive results are not listed. Unmarked numbers belong to inactive results. Active and inactive are the calls of the source. Calls come from the whole dose curve; as a rule, active = well fitted cell-killing curve with a large enough effect; inconclusive = small, poorly fitted or top-dose-only effect, or effect the other way; inactive = no such curve, though single readings can be large or run the other way.

28 compounds from PubChem BioAssay (NCATS) can be followed below.
Potency is the fitted concentration of half-maximal effect.

Take `CC(/C=C/C=C(\C)C(=O)O[C@@H]1O[C@H](CO[C@@H]2O[C@H](CO)[C@@H](O)[C@H](O)[C@H]2O)[C@@H](O)[C@H](O)[C@H]1O)=C\C=C\C=C(C)\C=C\C=C(/C)C(=O)O[C@@H]1C[C@](O)(C(=O)O)C[C@@H](O)[C@H]1OC(=O)/C=C/c1ccc(O)c(O)c1`: in experiment [1], the viability (% of control) is 78.4% [at 9.25 µM]. For the same compound, in experiment [2], the viability, % of control was 91.1% [at 9.25 µM].
With `C[C@@H]1CN(CCCn2c3ccccc3c3ccccc32)C[C@H](C)N1`, the Potency in experiment [1] was 23.7 µM (active); in experiment [2] it was 26.6 µM (active).
Take `C/C1=C\C[C@H](O[C@@H]2O[C@H](CO)[C@@H](O)[C@H](O)[C@H]2O)/C(C)=C/[C@H]2OC(=O)[C@H](C)[C@@H]2CC1`: the Potency result in experiment [1] and in experiment [2] was “inactive” in each case.
As to `C[C@@H]1O[C@@H](O[C@H]2[C@H](O[C@H]3[C@H](O[C@H]4CC[C@@]5(C)C(CC[C@]6(C)C5CC=C5[C@@H]7CC(C)(C)C[C@@H](O)[C@]7(C)CC[C@]56C)[C@@]4(C)CO)O[C@H](C(=O)O)[C@@H](O)[C@@H]3O)O[C@H](CO)[C@H](O)[C@@H]2O)[C@H](O)[C@H](O)[C@H]1O` (stereo partly specified), in experiment [1], the viability (% of control) is 74.1% [at 9.25 µM]. In experiment [2], the viability, % of control is 80.3% [at 9.25 µM].
Turning to `C=CC1C(O[C@@H]2O[C@H](CO)[C@@H](O)[C@H](O)[C@H]2O)OC=C(C(=O)OC)C1CC(=O)O` (stereo partly specified), the Potency entry in experiment [1] and in experiment [2] was “inactive” each time.
As to `O=C(C[C@@H]1C(C(=O)O)=CO[C@@H](O[C@@H]2O[C@H](CO)[C@@H](O)[C@H](O)[C@H]2O)/C1=C\CO)OCCc1ccc(O)cc1`, the Potency result in experiment [1] and in experiment [2] was “inactive” in each case.
As to `C[C@@H]1O[C@@H](O[C@H]2[C@H](OC(C#N)c3ccc(O)cc3)O[C@H](CO)[C@@H](O)[C@@H]2O)[C@H](O)[C@H](O)[C@H]1O` (stereo partly specified), the Potency result in experiment [1] and in experiment [2] was “inactive” throughout.
Turning to `CC1=C2[C@@H]([C@H](C)CC[C@H]2/C=C(\C)C(=O)O)[C@H](O)C1`, the Potency entry in experiment [1] and in experiment [2] was “inactive” throughout.
With `CC(C)c1nc(-c2ccc(NC(=O)Nc3cccc(C(F)(F)F)c3)c3ccccc23)c2c(N)nccn12`, the Potency in experiment [1] is 0.366 µM (active); in experiment [2], 0.411 µM (active).
As for `C/C=C/C=C/[C@@H]1O[C@](O)([C@H](CC)C(=O)NC/C=C/C=C(\C)[C@@H](OC)[C@@H](C)C2OC(/C=C/C=C/C=C(\C)C(=O)c3c(O)cc[nH]c3=O)[C@H](O)[C@@H]2O)[C@H](O)[C@H](O)C1(C)C` (stereo partly specified), the Potency result in experiment [1] is “inactive”. In addition, in experiment [2], the Potency is 0.243 µM (active).
The corresponding values for `CC(OC1OCCN(Cc2n[nH]c(=O)[nH]2)C1c1ccc(F)cc1)c1cc(C(F)(F)F)cc(C(F)(F)F)c1` (stereo unspecified) are 9.2 µM (active) and 5.8 µM (active).
For `O=c1cc(-c2ccc(O)cc2)oc2cc(OC3OC(CO)C(O)C(O)C3O)c(C3OC(CO)C(O)C(O)C3O)c(O)c12` (stereo unspecified) the same measures were “inactive” and “inactive”.
For `O=C1NC(Cc2ccccc2)C(=O)N2CCCC12` (stereo unspecified) the same measures were “inactive” and “inactive”.
For `Cc1ccc([C@@H]2O[C@H](CO)[C@@H](O)[C@H](O)[C@H]2O)cc1Cc1ccc(-c2ccc(F)cc2)s1`, the Potency was 18.6 µM (active) in experiment [1] and 16.6 µM (active) in experiment [2].
Regarding `Clc1ccc(Cn2c(CN3CCCC3)nc3ccccc32)cc1`, the Potency in experiment [1] is 14.8 µM (active); in experiment [2] it was 15 µM (active) and 14.8 µM (active).
As for `CC(C)c1ccc2c(c1)C(O)CC1C(C)(C(=O)O)CCCC21C` (stereo unspecified), the Potency result in experiment [1] and in experiment [2] was “inactive” throughout.
As for `C/C(=C/CCC(CO)C1CCC2(C)C3CCC4C(C)(C)C(OC5OC(CO)C(O)C(O)C5O)CC(O)C45CC35CCC12C)COC1OC(CO)C(O)C(O)C1O` (stereo unspecified), the Potency result in experiment [1] and in experiment [2] was “inactive” each time.
In the case of `CC1(C)CC[C@]23CO[C@@]4(CCC5[C@@]6(C)CC[C@H](O[C@@H]7OC[C@H](O[C@@H]8O[C@H](CO)[C@@H](O)[C@H](O)[C@H]8O[C@@H]8OC[C@@H](O)[C@H](O)[C@H]8O)[C@H](O)[C@H]7O[C@@H]7O[C@H](CO)[C@@H](O)[C@H](O)[C@H]7O)[C@@](C)(CO)C6CC[C@@]5(C)[C@]4(C)C[C@H]2O)[C@@H]3C1` (stereo partly specified), the Potency in experiment [1] was 2.19 µM (active); in experiment [2], 3.9 µM (active).
Take `C[C@@H]1O[C@@H](O[C@H]2[C@@H]3C=CO[C@@H](O[C@@H]4O[C@H](CO)[C@@H](O)[C@H](O)[C@H]4O)[C@@H]3[C@@]3(CO)O[C@@H]23)[C@H](OC(=O)/C=C/c2ccc(O)cc2)[C@H](O)[C@H]1O`: the Potency result in experiment [1] and in experiment [2] was “inactive” each time.
On to `CC(C)[C@@H](c1ccc(C(F)(F)F)cc1CN(Cc1cc(C(F)(F)F)cc(C(F)(F)F)c1)c1nnn(C)n1)N1CCC(C(=O)O)CC1`, for which the Potency in experiment [1] is 16.4 µM (active); in experiment [2], 20.6 µM (active).
For `CCOC(=O)C1=Cc2ccc(C(F)(F)C(F)(F)F)cc2N=C(N)C1`, the Potency in experiment [1] and in experiment [2] was 20.6 µM (active) throughout.
For the compound `CC(C)(C)c1ccc(S(=O)(=O)NCc2ccc(C(=O)Nc3cccnc3)cc2)cc1`, the Potency in experiment [1] and in experiment [2] was 0.231 µM (active) each time.
In the case of `O=C(O)Cc1nn(Cc2nc3cc(C(F)(F)F)ccc3s2)c(=O)c2nccnc12`, the Potency entry in experiment [1] and in experiment [2] was “inactive” in each case.
Turning to `C=C(C)C(=O)OC1CC2(C)OC(=CC2=O)C(=C)CC2OC(=O)C(=C)C12` (stereo unspecified), the values for the Potency in experiment [1] and in experiment [2] were 0.255 µM (active) and 0.36 µM (active), respectively.
`CC1CCC23COC(=O)C2=CC(O)CC3C1(C)CCc1ccoc1` (stereo unspecified): the Potency entry in experiment [1] and in experiment [2] was “inactive” each time.
Turning to `CC1(C)CCC2(C(=O)OC3OC(COC4OC(CO)C(O)C(O)C4O)C(O)C(O)C3O)CCC3(C)C(=CCC4C5(C)CCC(O)C(C)(C(=O)O)C5CCC43C)C2C1O` (stereo unspecified), in experiment [1], the viability (% of control) is 83.4% [at 9.25 µM]. Further, in experiment [2], the viability, % of control is 102% [at 9.25 µM].
With `O=C1C[C@@H](c2ccc(O)cc2)Oc2cc(O)ccc21`, the Potency is 11.6 µM (active) in experiment [1] and 14.6 µM (active) in experiment [2].
`CCOC(=O)c1cnc2ccc(-c3cncc(NS(=O)(=O)c4ccccc4)c3)cn12`: the results for the Potency in experiment [1] and in experiment [2] were 0.326 µM (active) and 0.231 µM (active), respectively.
